Reference: PubChem BioAssay
Calls of active or inactive are those of the source. Unless noted, how the calls were made is not given here.

Assays:
[1] = anti-His antibody binders, primary screen, artefact control for SMM control protein annotation, biochemical, small-molecule microarray, 635 nm fluorescence (AID 1128); details: anti-His Alexa647 antibody binding, higher = more signal;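 further: score merges feature fluorescence with signal-to-noise for each printed compound spot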
[2] = test system: Human papillomavirus type 1a E7 protein (residues 1-88); assay: HPV1a E7 small-molecule binders, primary screen, biochemical, small-molecule microarray, residues 1-88, 635 nm (AID 1129); details: small-molecule microarray binding, fluorescence 635 nm; higher = more signal
[3] = molecular target: Focal adhesion kinase 1 (Homo sapiens) (UniProt Q05397); assay: small-molecule microarray binders of FAK, primary screen, biochemical, 635/667 nm fluorescence, BSA, DTT (AID 1130); details: PTK2 binding, 635 nm fluorescence, higher = more signal;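 further: composite of spot emission at 667 nm and signal to noise over triplicate slides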
Sequence of Focal adhesion kinase 1 (Homo sapiens) (Q05397 whole entry, looked up): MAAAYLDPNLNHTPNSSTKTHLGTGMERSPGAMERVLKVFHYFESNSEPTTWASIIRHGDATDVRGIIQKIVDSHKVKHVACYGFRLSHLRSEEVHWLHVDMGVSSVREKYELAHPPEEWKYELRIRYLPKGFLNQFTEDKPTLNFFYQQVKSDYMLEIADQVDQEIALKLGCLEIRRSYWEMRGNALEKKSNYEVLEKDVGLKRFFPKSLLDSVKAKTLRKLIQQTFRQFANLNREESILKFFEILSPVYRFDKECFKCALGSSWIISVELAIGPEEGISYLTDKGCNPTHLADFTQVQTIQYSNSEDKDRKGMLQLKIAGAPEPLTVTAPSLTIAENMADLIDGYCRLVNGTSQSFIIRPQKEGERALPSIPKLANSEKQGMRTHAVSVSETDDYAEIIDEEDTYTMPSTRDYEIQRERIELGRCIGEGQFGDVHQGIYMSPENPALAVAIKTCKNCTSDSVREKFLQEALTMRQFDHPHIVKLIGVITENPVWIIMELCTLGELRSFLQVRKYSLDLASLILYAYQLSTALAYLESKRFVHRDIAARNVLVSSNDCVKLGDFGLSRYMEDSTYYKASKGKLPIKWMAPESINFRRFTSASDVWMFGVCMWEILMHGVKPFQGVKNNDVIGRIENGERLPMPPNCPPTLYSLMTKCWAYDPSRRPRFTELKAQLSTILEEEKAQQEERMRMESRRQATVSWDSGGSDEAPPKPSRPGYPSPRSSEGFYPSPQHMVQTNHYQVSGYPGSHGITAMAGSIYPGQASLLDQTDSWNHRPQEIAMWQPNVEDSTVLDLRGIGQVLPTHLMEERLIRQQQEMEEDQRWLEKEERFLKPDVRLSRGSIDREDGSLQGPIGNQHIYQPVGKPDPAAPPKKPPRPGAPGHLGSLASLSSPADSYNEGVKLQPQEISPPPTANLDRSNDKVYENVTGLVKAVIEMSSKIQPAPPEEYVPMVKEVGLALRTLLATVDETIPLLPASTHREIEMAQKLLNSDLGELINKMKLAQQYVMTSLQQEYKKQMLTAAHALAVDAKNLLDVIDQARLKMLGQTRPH

[4] = test system: Fibrinogen (Alexa647-labelled); assay: fibrinogen binders on compound microarrays, profiling panel, artefact control for SMM control-protein annotation, biochemical, small-molecule microarray, 635/667 nm fluorescence (AID 1131); details: fibrinogen-A647 binding fluorescence, higher = more signal;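 further: z-score merges 667 nm fluorescence with per-spot signal-to-noise over triplicate slides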
[5] = molecular target: Follistatin (Homo sapiens) (UniProt P19883); assay: follistatin binders on small-molecule microarrays, primary screen, biochemical, small-molecule microarray, 635/667 nm fluorescence (AID 1132); details: FST binding, 635 nm fluorescence, higher = more signal
Sequence of Follistatin (Homo sapiens) (P19883 whole entry, looked up): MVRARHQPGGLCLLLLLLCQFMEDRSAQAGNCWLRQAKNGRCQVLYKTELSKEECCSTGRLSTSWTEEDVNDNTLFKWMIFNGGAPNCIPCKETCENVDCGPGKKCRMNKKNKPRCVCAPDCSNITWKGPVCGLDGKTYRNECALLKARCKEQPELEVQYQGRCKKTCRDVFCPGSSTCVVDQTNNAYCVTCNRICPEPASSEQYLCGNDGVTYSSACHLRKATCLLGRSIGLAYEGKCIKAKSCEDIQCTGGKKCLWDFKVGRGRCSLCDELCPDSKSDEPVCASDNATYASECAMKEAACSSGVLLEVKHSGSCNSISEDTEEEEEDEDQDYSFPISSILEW

[6] = molecular target: Fibroblast growth factor 2 (Homo sapiens) (UniProt P09038); assay: FGF2 binders on small-molecule microarrays, primary screen, biochemical, small-molecule microarray, 635/667 nm fluorescence (AID 1133); details: small-molecule microarray binding, FGF2, fluorescence 635/667; higher = more signal
Sequence of Fibroblast growth factor 2 (Homo sapiens) (P09038 whole entry, looked up): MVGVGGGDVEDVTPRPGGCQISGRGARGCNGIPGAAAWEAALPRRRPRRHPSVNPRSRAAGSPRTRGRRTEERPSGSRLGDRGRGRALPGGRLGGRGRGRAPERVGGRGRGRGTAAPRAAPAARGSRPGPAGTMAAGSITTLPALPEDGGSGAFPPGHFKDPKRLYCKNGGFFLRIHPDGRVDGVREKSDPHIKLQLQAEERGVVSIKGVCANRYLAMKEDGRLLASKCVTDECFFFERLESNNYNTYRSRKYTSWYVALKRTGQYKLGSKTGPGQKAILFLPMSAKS

[7] = mitochondrial membrane potential change in A549 cells, profiling panel, cell-based, JC-1 fluorescence, basal, 24 h, 100 nL (AID 1138); details: higher = more signal;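 further: A549 lung adenocarcinoma cells under basal conditions with no added stimulus; test concentration not given here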
Lefty1 = Lefty1 binders on small-molecule microarrays, primary screen, biochemical, small-molecule microarray, 635/667 nm fluorescence (AID 1139); details: small-molecule microarray binding, fluorescence 635/667; higher = more signal
[8] = test system: wheat germ agglutinin (Triticum aestivum), Alexa647-labelled; assay: wheat germ agglutinin binders on compound microarrays, profiling panel, artefact control for SMM control-protein annotation, biochemical, small-molecule microarray, 635/667 nm fluorescence (AID 1140); details: WGA-A647 binding, 635 nm fluorescence, higher = more signal;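 further: score merges 667 nm feature emission with signal to noise over triplicate slides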
[9] = molecular target: Luciferin 4-monooxygenase (Photinus pyralis) (UniProt P08659); assay: firefly luciferase enzyme inhibitors, primary screen, biochemical, luminescence, purified enzyme, 2006 set (AID 1141); details: SteadyGlo luminescence, 30 min, higher = more signal, called active from +8 up or from −8 down;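 further: cell-free assay with purified firefly luciferase at 100 ng per well in PBS; test concentration not given here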
Sequence of Luciferin 4-monooxygenase (Photinus pyralis) (P08659 whole entry, looked up): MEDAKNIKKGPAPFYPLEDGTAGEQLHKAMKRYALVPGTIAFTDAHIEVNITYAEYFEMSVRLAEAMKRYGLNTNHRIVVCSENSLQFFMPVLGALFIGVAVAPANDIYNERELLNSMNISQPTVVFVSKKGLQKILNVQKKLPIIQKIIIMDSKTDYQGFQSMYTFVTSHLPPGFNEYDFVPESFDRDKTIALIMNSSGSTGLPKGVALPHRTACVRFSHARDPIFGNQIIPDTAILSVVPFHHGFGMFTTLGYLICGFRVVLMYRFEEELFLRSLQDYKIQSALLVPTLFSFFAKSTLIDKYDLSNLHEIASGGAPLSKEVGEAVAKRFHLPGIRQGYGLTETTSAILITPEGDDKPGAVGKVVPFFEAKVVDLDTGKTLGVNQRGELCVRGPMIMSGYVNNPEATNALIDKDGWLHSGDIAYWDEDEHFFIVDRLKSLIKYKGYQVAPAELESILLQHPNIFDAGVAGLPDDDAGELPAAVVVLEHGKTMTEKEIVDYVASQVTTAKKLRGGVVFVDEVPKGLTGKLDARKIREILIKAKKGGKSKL

[10] = test system: Wnt5a (protein binding on small-molecule microarray); assay: Wnt5a binders on small-molecule microarray, primary screen, biophysical, 635/667 nm fluorescence (AID 1142); details: 635 nm fluorescence, higher = more signal;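 further: fluorescence read at 667 nm with signal to noise per printed feature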
[11] = cell viability in Huh7 cells, primary screen, cytotoxicity control for HCV replication inhibitor project, CellTiter-Glo luminescence, basal, 48 h (AID 1143); details: Huh7 HCV replicon, higher = more signal, called active from +8 up or from −8 down;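 further: Huh7 hepatoma cells carrying a hepatitis C replication reporter with no stimulus; test concentration not given here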
[12] = P. aeruginosa biofilm formation inhibitors, primary screen, PAO1 strain, BacTiter-Glo luminescence, LB-PBS (AID 1144); details: 12 h, higher = more signal
[13] = CREB reporter modulators without forskolin, primary screen, cell-based, PC12, CRE-LacZ reporter, unstimulated (AID 1145); details: no forskolin, luminescence, 4.5 h, higher = more signal, called active from +8 up or from −8 down
[14] = CREB reporter modulators under forskolin, primary screen, cell-based, PC12, CRE-LacZ reporter, forskolin-stimulated (AID 1146); details: luminescence, 4.5 h, higher = more signal, called active from +8 up or from −8 down;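 further: PC12 cells with 6xCRE LacZ reporter stimulated by forskolin 10 µM; beta-galactosidase reporter signal reflecting CREB driven transcription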
[15] = molecular target: Streptavidin (Streptomyces avidinii) (UniProt P22629); assay: streptavidin binders on small-molecule microarray, primary screen, artefact control for SMM compound annotation, biophysical, 635/667 nm fluorescence (AID 1147); details: streptavidin binding, higher = more signal;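 further: signal reflects streptavidin binding to arrayed compounds as a control protein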
Sequence of Streptavidin (Streptomyces avidinii) (P22629 whole entry, looked up): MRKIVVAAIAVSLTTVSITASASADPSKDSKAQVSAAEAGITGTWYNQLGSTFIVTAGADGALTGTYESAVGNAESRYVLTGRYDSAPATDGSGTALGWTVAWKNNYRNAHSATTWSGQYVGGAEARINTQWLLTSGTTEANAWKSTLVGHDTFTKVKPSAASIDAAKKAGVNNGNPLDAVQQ

[16] = small-molecule binders of probe aInhba, primary screen, biochemical, small-molecule microarray, 635/667 nm fluorescence (AID 1148); details: higher = more signal;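 further: score merges 667nm spot fluorescence with signal-to-noise for antibody binding to printed compounds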
Torsin-1A (Homo sapiens) [17] = molecular target: Torsin-1A (Homo sapiens) (UniProt O14656); assay: torsin A binders from cell lysate, primary screen, small-molecule microarray, wild-type, 635/667 nm (AID 1149); details: COS7 hTOR1A-WT lysate, 635 nm fluorescence, higher = more signal
Sequence of Torsin-1A (Homo sapiens) (O14656 whole entry, looked up): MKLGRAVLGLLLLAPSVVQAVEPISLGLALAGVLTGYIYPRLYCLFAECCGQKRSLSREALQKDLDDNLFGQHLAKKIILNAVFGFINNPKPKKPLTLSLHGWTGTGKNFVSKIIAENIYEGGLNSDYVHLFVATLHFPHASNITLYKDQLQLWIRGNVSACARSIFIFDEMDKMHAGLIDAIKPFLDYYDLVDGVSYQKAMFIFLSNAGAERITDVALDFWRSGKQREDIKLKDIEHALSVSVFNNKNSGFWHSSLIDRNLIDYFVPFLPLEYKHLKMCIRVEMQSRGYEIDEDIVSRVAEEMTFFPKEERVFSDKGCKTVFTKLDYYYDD

Torsin-1A (Homo sapiens) [18] = molecular target: Torsin-1A (Homo sapiens) (UniProt O14656); assay: small-molecule binders of mutant TOR1A in lysate, primary screen, cell lysate, small-molecule microarray, COS7 lysate, 635/667 nm fluorescence (AID 1150); details: COS7 hTOR1A mutant lysate, 635 nm fluorescence, higher = more signal;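 further: score pools 667 nm emission and signal to noise measuring lysate protein binding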
[19] = test system: Sonic hedgehog protein (Shh); assay: small-molecule binders of Shh protein, primary screen, biochemical, small-molecule microarray, 635/667 nm fluorescence (AID 1151); details: small-molecule microarray binding, 635 nm fluorescence; higher = more signal;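 further: Shh protein binding to compounds spotted on small-molecule microarray slides; score combines spot fluorescence intensity with signal-to-noise across triplicate slides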

Row | SMILES | composite z-score [1] | composite z-score [2] | composite z-score [3] | composite z-score [4] | composite z-score [5] | composite z-score [6] | z-score [7] | composite z-score (Lefty1) | composite z-score [8] | z-score [9] | composite z-score [10] | z-score [11] | z-score [12] | z-score [13] | z-score [14] | composite z-score [15] | composite z-score [16] | composite z-score (Torsin-1A (Homo sapiens) [17]) | composite z-score (Torsin-1A (Homo sapiens) [18]) | composite z-score [19]
1 | C=C[C@@H](C)[C@@H](OC(=O)Nc1ccc(OC)cc1)c1ccc(O)c2ccccc12 | 0.305 | 0.52 | -0.209 | 0.521 | 1.16 | 1.22 | -1.38 | 0.676 | 0.449 | -5.76 (inactive) | -0.124 | -5.48 (inactive) | -0.901 (inactive) | 0.758 (inactive) | 0.999 (inactive) | 0.0646 | -0.154 | 0.15 | -0.0324 | 1.53
2 | COCCOC(=O)N1C(=O)[C@@]2(c3ccccc31)[C@H](C(=O)N1CCCCCCC1)[C@H]1C(=O)O[C@H](c3ccccc3)[C@H](c3ccccc3)N1[C@@H]2c1ccccc1OCCO | 2.04 | 1.27 | 1.26 | 0.802 | 1.47 | 0.662 | -0.647 | 1.47 | 1.53 | 0.131 (inactive) | 1.09 | -2.56 (inactive) | -0.699 (inactive) | 0.0384 (inactive) | 0.207 (inactive) | 2.79 | 1.76 | 1.27 | 1.76 | 1.3
3 | C=CCN1Cc2ccccc2C[C@@]2(COC(c3ccc(OCCCO)cc3)=N2)C1=O | 0.131 | 1.2 | 0.92 | 0.526 | 1.15 | 0.788 | 1.67 | 0.374 | 0.41 | -1.62 (inactive) | 0.253 | -2.99 (inactive) | -0.547 (inactive) | 3.21 (inactive) | -1.41 (inactive) | 0.112 | 0.185 | 0.729 | 0.827 | 0.521
4 | O=C1O[C@H](c2ccccc2)[C@H](c2ccccc2)N2[C@H]1[C@@H](C(=O)Nc1nc3ccccc3s1)[C@]1(C(=O)Nc3ccc(C#CC4=CCCCC4)cc31)[C@H]2c1ccc(OCCO)cc1 | 1.62 | 1.18 | 0.148 | 0.831 | 1.12 | 0.579 | -2.24 | 0.077 | 0.916 | -3.28 (inactive) | 0.706 | -1.3 (inactive) | -0.711 (inactive) | 0.128 (inactive) | 0.205 (inactive) | 1.73 | 0.417 | 0.0608 | 0.407 | 0.598
5 | COCCOC(=O)N1C(=O)[C@@]2(c3ccccc31)[C@H](c1ccc(O)cc1)N1[C@H](c3ccccc3)[C@H](c3ccccc3)OC(=O)[C@H]1[C@@H]2C(N)=O | -0.445 | -0.218 | -0.046 | -1.35 | -0.601 | -0.239 | 0.181 | -0.0341 | -0.0601 | -0.144 (inactive) | -0.235 | -1.34 (inactive) | 0.0439 (inactive) | 0.208 (inactive) | 1.88 (inactive) | -0.516 | -0.128 | -1.04 | 0.619 | -0.218
6 | CC(=O)NCCCC[C@@H]1NC(=O)[C@@H]2C[C@H](C(=O)NCc3ccc(F)cc3)[C@H](c3ccc(O)cc3)N2C1=O | 2.04 | 0.582 | 0.244 | 0.754 | 1.33 | 1.22 | 0.329 | 0.889 | 0.182 | -0.333 (inactive) | 0.0547 | -0.395 (inactive) | 0.587 (inactive) | 0.431 (inactive) | 0.158 (inactive) | 0.0542 | -0.176 | 0.821 | 0.524 | 1.56
7 | COc1ccc([Si](C)(C)[C@H]2[C@H](CCO)O[C@@]3(C(=O)N(Cc4ccccc4)c4ccc(N5C(=O)COc6ccccc65)cc43)[C@@H]2C)cc1 | -0.12 | -0.127 | -0.0125 | 0.26 | -0.242 | -0.116 | 0.771 | -0.0702 | 1.1 | -0.369 (inactive) | 0.19 | -6.69 (inactive) | -0.539 (inactive) | -0.258 (inactive) | -0.81 (inactive) | 0.0375 | 0.189 | -0.503 | 0.105 | 1.92
8 | COc1ccc([Si](C)(C)[C@@H]2[C@@H](CCO)O[C@]3(C(=O)N(Cc4cccc(N(C=O)c5ccccc5)c4)c4ccccc43)[C@H]2C)cc1 | 1.25 | 1.04 | 0.228 | 0.508 | 1.18 | 0.598 | -0.0337 | 0.127 | 0.893 | 0.505 (inactive) | -0.0398 | -7.17 (inactive) | 0.465 (inactive) | 7.39 (inactive) | -0.671 (inactive) | 0.156 | 0.0543 | 0.0905 | -0.004 | 0.98
9 | C=C(COC)C(=O)CC[C@H](OC(=O)c1cccnc1)c1ccccc1OCCO | 1.12 | 1.16 | -0.0493 | 0.756 | 1.36 | 1.56 | -0.0406 | 1.47 | 0.18 | -2.36 (inactive) | 0.112 | -2.22 (inactive) | -0.201 (inactive) | 5.43 (inactive) | 9.65 (active) | 0.279 | 0.0705 | 0.519 | 0.698 | 1.63
10 | O=c1cccc(-c2ccccc2)o1 | -0.192 | -0.377 | 0.192 | -0.468 | 0.145 | -0.417 | 0.103 | -0.57 | 0.143 | 0.616 (inactive) | -0.299 | 0.423 (inactive) | 1.55 (inactive) | -0.723 (inactive) | 0.137 (inactive) | -0.386 | -0.204 | 0.0936 | 0.274 | -0.379
